Data: PubChem BioAssay
Activity calls are given as the source filed them. Unless noted, no rule for the calls is given here.

How the values were obtained:
[1] = system: Wnt5a (protein binding on small-molecule microarray); assay: small molecules binding Wnt5a protein – biophysical, small-molecule microarray, 635/667 nm fluorescence, primary screen (AID 1142); conditions: 635 nm fluorescence, higher = more signal;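 also: fluorescence read at 667 nm with signal to noise per printed feature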
[2] = ATP-based viability of Huh7 replicon cells – cell-based, CellTiter-Glo luminescence, basal, 48 h, cytotoxicity control for HCV replication inhibitor project, primary screen (AID 1143); conditions: higher = more signal, called active from +8 up or from −8 down;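 also: Huh7 hepatoma cells carrying a hepatitis C replication reporter with no stimulus; test concentration not given here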
[3] = Pseudomonas biofilm growth suppression – PAO1 strain, BacTiter-Glo luminescence, LB-PBS, primary screen (AID 1144); conditions: P. aeruginosa PAO1 biofilm, 12 h, higher = more signal
[4] = basal CRE-LacZ reporter activity in PC12 – cell-based, unstimulated, primary screen (AID 1145); conditions: no forskolin, luminescence, 4.5 h, higher = more signal, called active from +8 up or from −8 down
[5] = forskolin-driven CRE-LacZ activity in PC12 – cell-based, CRE-LacZ reporter, forskolin-stimulated, primary screen (AID 1146); conditions: luminescence, 4.5 h, higher = more signal, called active from +8 up or from −8 down;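 also: PC12 cells with 6xCRE LacZ reporter stimulated by forskolin 10 µM; beta-galactosidase reporter signal reflecting CREB driven transcription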
[6] = molecular target: Streptavidin (Streptomyces avidinii) (UniProt P22629); assay: compounds binding control protein streptavidin – biophysical, small-molecule microarray, 635/667 nm fluorescence, artefact control for SMM compound annotation, primary screen (AID 1147); conditions: higher = more signal;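 also: signal reflects streptavidin binding to arrayed compounds as a control protein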
Chain of Streptavidin (Streptomyces avidinii) (P22629 whole entry, looked up): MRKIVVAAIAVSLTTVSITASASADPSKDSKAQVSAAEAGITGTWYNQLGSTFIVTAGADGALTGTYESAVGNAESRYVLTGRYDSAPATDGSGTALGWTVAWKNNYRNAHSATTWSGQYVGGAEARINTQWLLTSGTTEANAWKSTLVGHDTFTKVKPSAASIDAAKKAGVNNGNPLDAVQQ

[7] = probe aInhba binding on compound microarray – biochemical, small-molecule microarray, 635/667 nm fluorescence, primary screen (AID 1148); conditions: higher = more signal;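 also: score merges 667nm spot fluorescence with signal-to-noise for antibody binding to printed compounds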
[8] = molecular target: Torsin-1A (Homo sapiens) (UniProt O14656); assay: TOR1A wild-type binding on microarray – cell lysate, small-molecule microarray, lysate, 635/667 nm, primary screen (AID 1149); conditions: COS7 hTOR1A-WT lysate, 635 nm fluorescence, higher = more signal
Chain of Torsin-1A (Homo sapiens) (O14656 whole entry, looked up): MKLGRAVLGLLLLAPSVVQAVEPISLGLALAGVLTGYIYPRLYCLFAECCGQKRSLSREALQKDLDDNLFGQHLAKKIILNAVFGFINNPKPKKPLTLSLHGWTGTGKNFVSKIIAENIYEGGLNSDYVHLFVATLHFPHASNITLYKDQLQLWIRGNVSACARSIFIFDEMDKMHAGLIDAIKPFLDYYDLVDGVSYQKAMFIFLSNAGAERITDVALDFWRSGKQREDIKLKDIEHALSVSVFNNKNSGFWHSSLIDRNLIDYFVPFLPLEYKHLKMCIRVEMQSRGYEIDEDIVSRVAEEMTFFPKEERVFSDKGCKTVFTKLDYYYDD

[9] = molecular target: Torsin-1A (Homo sapiens) (UniProt O14656); assay: torsin A mutant lysate binding on microarrays – cell lysate, small-molecule microarray, COS7 lysate, 635/667 nm fluorescence, primary screen (AID 1150); conditions: COS7 hTOR1A mutant lysate, 635 nm fluorescence, higher = more signal;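 also: score pools 667 nm emission and signal to noise measuring lysate protein binding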
[10] = system: Sonic hedgehog protein (Shh); assay: Sonic hedgehog microarray binding compounds – biochemical, small-molecule microarray, 635/667 nm fluorescence, primary screen (AID 1151); conditions: 635 nm fluorescence, higher = more signal;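 also: Shh protein binding to compounds spotted on small-molecule microarray slides; score combines spot fluorescence intensity with signal-to-noise across triplicate slides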
[11] = optical density shifts of acrAB sulA E. coli – strain DRC41, OD650, 48 h, E. coli filamentation inducer project, primary screen (AID 1152); conditions: higher = more signal, called active from +8 up or from −8 down;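 also: E. coli MC1000 strain DRC41 lacking acrAB efflux pump and sulA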
[12] = probe aLefty1 binding on compound microarray – biochemical, small-molecule microarray, 635/667 nm fluorescence, primary screen (AID 1153); conditions: higher = more signal;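 also: score merges spot fluorescence with signal-to-noise ratio from the scanned slide images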
[13] = plasmodial surface anion channel blockers, osmotic lysis – cell-based, P. falciparum Indochina, OD700, 1 h, primary screen (AID 1154); conditions: P. falciparum Indochina infected RBC osmotic lysis, higher = more signal, called active from +8 up or from −8 down
[14] = plasmodial surface anion channel blockers, osmotic lysis – cell-based, P. falciparum Indochina, OD700, 2 h, primary screen (AID 1155);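 also: lysis reports solute entry through the parasite surface anion channel PSAC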; conditions: P. falciparum Indochina infected erythrocytes, higher = more signal, called active from +8 up or from −8 down
[15] = changes in parasitized red cell lysis, either direction – P. falciparum Indochina, OD700, 3 h, PSAC antagonist project, primary screen (AID 1156); conditions: P. falciparum-infected erythrocytes, osmotic lysis, higher = more signal, called active from +8 up or from −8 down
[16] = plasmodial surface anion channel blockers, osmotic lysis – cell-based, P. falciparum Indochina, OD700, 18 h, primary screen (AID 1157); conditions: P. falciparum Indochina infected erythrocytes, osmotic lysis OD700, 18 h; higher = more signal, called active from +8 up or from −8 down
[17] = S6 kinase pathway phospho-S6 level changes – cell-based, A549, cytoblot, luminescence, serum-stimulated, primary screen (AID 1158); conditions: 5 h, higher = more signal;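 also: serum-stimulated A549 lung adenocarcinoma cells; signal is phosphorylated S6 detected by cytoblot immunostaining with HRP secondary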
[18] = molecular target: NADPH oxidase 2 (Homo sapiens) (UniProt P04839); assay: compounds shifting NOX2 Amplex Red fluorescence – cell-based, HEK293-NOX2, PMA-stimulated, NOX inhibitor project, primary screen (AID 1159); conditions: 45 min, higher = more signal, called active from +8 up or from −8 down; also: test concentration not given here
Chain of NADPH oxidase 2 (Homo sapiens) (P04839 whole entry, looked up): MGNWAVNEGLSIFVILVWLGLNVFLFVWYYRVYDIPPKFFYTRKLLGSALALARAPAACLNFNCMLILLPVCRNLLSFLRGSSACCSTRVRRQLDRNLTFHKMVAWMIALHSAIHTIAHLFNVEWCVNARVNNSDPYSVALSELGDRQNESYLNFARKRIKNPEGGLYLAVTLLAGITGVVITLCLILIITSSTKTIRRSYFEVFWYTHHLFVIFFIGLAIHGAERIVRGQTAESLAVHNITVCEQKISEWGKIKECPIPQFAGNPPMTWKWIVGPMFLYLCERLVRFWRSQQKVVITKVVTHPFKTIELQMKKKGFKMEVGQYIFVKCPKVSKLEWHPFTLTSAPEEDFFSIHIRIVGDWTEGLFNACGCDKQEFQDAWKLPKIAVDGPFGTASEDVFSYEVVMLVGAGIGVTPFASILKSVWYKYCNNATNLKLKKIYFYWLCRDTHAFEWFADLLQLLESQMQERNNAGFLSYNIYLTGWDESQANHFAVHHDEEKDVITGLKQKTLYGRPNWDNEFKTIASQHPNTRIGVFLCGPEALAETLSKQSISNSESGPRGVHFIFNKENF

[19] = molecular target: NADPH oxidase 4 (Homo sapiens) (UniProt Q9NPH5); assay: compounds shifting NOX4 Amplex Red fluorescence – cell-based, HEK293-NOX4, tetracycline-induced, NOX inhibitor project, primary screen (AID 1160); conditions: HEK293-NOX4, Amplex Red H2O2 fluorescence, 45 min; higher = more signal, called active from +8 up or from −8 down
Chain of NADPH oxidase 4 (Homo sapiens) (Q9NPH5 whole entry, looked up): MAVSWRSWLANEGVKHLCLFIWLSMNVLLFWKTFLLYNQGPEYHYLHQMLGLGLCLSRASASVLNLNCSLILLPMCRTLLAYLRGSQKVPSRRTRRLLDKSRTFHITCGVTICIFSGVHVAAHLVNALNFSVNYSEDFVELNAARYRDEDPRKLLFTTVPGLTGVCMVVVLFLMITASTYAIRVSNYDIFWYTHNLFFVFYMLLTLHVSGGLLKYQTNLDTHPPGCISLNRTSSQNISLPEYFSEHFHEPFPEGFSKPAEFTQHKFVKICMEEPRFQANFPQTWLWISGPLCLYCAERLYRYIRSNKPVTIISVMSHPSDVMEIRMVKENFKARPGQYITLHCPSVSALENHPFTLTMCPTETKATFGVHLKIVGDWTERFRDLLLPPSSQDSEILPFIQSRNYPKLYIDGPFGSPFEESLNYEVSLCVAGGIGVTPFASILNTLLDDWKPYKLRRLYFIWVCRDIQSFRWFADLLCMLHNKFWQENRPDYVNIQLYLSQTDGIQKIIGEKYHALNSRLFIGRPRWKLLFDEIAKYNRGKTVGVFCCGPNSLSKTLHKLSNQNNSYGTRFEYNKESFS

[20] = molecular target: NADPH oxidase 5 (Homo sapiens) (UniProt Q96PH1); assay: compounds shifting NOX5 Amplex Red fluorescence – cell-based, HEK293-NOX5, NOX inhibitor project, primary screen (AID 1161); conditions: HEK293-NOX5, ionomycin, 45 min, higher = more signal
Chain of NADPH oxidase 5 (Homo sapiens) (Q96PH1 whole entry, looked up): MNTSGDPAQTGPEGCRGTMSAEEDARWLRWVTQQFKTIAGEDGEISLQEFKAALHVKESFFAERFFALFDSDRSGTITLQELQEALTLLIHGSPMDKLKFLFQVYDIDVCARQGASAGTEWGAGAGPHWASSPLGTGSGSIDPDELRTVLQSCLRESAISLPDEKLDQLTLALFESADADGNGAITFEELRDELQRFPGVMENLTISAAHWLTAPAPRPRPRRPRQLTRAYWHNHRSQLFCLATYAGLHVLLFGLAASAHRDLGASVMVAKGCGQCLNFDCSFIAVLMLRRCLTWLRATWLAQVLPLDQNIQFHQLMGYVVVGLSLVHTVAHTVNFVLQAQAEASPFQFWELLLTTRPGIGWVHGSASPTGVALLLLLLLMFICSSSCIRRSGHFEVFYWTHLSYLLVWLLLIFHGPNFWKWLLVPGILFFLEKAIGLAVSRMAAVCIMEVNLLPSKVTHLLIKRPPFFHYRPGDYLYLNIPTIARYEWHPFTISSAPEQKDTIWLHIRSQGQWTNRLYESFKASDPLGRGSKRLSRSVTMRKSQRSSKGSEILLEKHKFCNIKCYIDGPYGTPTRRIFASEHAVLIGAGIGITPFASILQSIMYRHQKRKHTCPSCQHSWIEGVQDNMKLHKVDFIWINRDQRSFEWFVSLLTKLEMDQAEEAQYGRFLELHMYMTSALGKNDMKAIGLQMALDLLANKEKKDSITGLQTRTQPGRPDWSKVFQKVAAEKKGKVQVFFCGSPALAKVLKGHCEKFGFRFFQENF

Row | Compound | composite z-score [1] | z-score [2] | z-score [3] | z-score [4] | z-score [5] | composite z-score [6] | composite z-score [7] | composite z-score [8] | composite z-score [9] | composite z-score [10] | z-score [11] | composite z-score [12] | z-score [13] | z-score [14] | z-score [15] | z-score [16] | z-score [17] | z-score [18] | z-score [19] | z-score [20]
1 | COCCOC(=O)N1C(=O)[C@@]2(c3cc(C#CCCO)ccc31)[C@H](c1ccc(OCCO)cc1)N1[C@H](c3ccccc3)[C@H](c3ccccc3)OC(=O)[C@H]1[C@@H]2C(=O)N1CCc2cc(OC)c(OC)cc2C1 | 0.359 | -0.415 (inactive) | -0.66 (inactive) | -0.231 (inactive) | -0.196 (inactive) | 0.402 | 0.153 | 0.637 | 0.748 | 1.37 | 0.526 (inactive) | 0.777 | 3.2 (inactive) | 1.67 (inactive) | 0.226 (inactive) | 1.1 (inactive) | -0.354 | 0.898 (inactive) | 1.01 (inactive) | 1.23
2 | O=C1c2ccccc2C(=O)C2CC([C@H]3Oc4ccccc4S(=O)(=O)N4CCC[C@@H]34)=CCC12 (stereo not given in full) | -0.0428 | -3.06 (inactive) | 0.618 (inactive) | 6.12 (inactive) | -1.59 (inactive) | 0.161 | -0.0471 | 0.208 | 0.402 | -0.133 | 1.03 (inactive) | -0.196 | 8 (inactive) | 1.12 (inactive) | -0.0247 (inactive) | 0.696 (inactive) | 0.127 | 0.5 (inactive) | -3.1 (inactive) | -0.779
3 | C=C(COC)C(=O)CC[C@H](OC(=O)c1ccccc1-c1ccccc1C(=O)O)c1ccc(CO)o1 | 0.634 | 0.465 (inactive) | -0.39 (inactive) | 0.434 (inactive) | 0.964 (inactive) | -0.451 | -0.179 | 0.507 | 1.79 | 1.69 | -0.093 (inactive) | -0.0954 | 1.77 (inactive) | 0.404 (inactive) | 1.38 (inactive) | 0.161 (inactive) | -0.121 | -0.0961 (inactive) | -0.0962 (inactive) | -0.0437
4 | O=C1NC(=O)C2C1C=CC(C(O)CCc1ccccc1)N2Nc1ccccn1 (stereo not given) | 0.149 | -0.466 (inactive) | -0.922 (inactive) | 0.433 (inactive) | -0.382 (inactive) | 0.179 | -0.0849 | 0.0825 | 0.486 | 0.0046 | 0.0468 (inactive) | 0.0844 | -0.247 (inactive) | -0.752 (inactive) | -0.548 (inactive) | -1.97 (inactive) | 1 | -1.43 (inactive) | -3.34 (inactive) | -1.52
5 | COCCOC(=O)N1C(=O)[C@@]2(c3cc(C#CCNC(N)=O)ccc31)[C@H](C(=O)N1CCCCCCC1)[C@H]1C(=O)O[C@H](c3ccccc3)[C@H](c3ccccc3)N1[C@@H]2c1ccc(OCCO)cc1 | 0.0855 | -0.897 (inactive) | -1.52 (inactive) | 0.22 (inactive) | -0.311 (inactive) | 0.32 | 0.232 | 0.0121 | 0.145 | 0.438 | 0.0904 (inactive) | 0.174 | 4.45 (inactive) | 1.89 (inactive) | 1.99 (inactive) | 1.25 (inactive) | 0.437 | 1.53 (inactive) | 1.25 (inactive) | 0.0911
6 | COCCOC(=O)N1C(=O)[C@@]2(c3cc(C#CC4(O)CCCCCC4)ccc31)[C@H](C(=O)N1CCN(c3ncccn3)CC1)[C@H]1C(=O)O[C@H](c3ccccc3)[C@H](c3ccccc3)N1[C@@H]2c1ccc(O)cc1 | 0.521 | -1.45 (inactive) | 0.148 (inactive) | -0.375 (inactive) | 0.505 (inactive) | -0.0314 | 0.0982 | 0.553 | 0.432 | 0.481 | 0.923 (inactive) | 0.63 | 0.71 (inactive) | 0.566 (inactive) | 0.991 (inactive) | 0.613 (inactive) | 0.274 | 1.43 (inactive) | -1.31 (inactive) | 1.49
7 | C=C(/C(=C/C[C@@H](OC(C)=O)c1ccccc1OCCO)c1cnc2ccccc2c1)C(C)C | 0.515 | -1.35 (inactive) | 0.362 (inactive) | 10.8 (active) | 0.982 (inactive) | -0.02 | 0.167 | 0.72 | 0.0714 | 1.81 | 0.0675 (inactive) | -0.0428 | 11.6 (active) | 2.53 (inactive) | 1.82 (inactive) | 1.04 (inactive) | 0.458 | -1.08 (inactive) | -1.28 (inactive) | -1.49
8 | C=CCN1C(=O)[C@@]2(O[C@@H](CCn3cc([C@H](O)c4ccccc4)nn3)[C@H]([Si](C)(C)c3ccc(OC)cc3)[C@H]2C)c2cc(NC(=O)c3ccc(OC)cc3)ccc21 | 0.192 | -3.14 (inactive) | -0.527 (inactive) | 3.97 (inactive) | 0.35 (inactive) | 0.429 | -0.128 | -0.0041 | -0.0819 | 1.32 | 0.55 (inactive) | -0.0016 | 6.81 (inactive) | 1.77 (inactive) | 1.39 (inactive) | 1.38 (inactive) | 0.689 | 0.106 (inactive) | 0.863 (inactive) | 0.583
9 | O=C1O[C@H](c2ccccc2)[C@H](c2ccccc2)N2[C@H]1[C@@H](C(=O)NC[C@H](O)c1ccccc1)[C@]1(C(=O)Nc3ccccc31)[C@H]2c1ccccc1OCCO | -0.0435 | -6.33 (inactive) | -0.908 (inactive) | -0.581 (inactive) | -0.563 (inactive) | -0.164 | 0.0841 | 0.735 | 1.18 | 1.29 | 2.45 (inactive) | 0.453 | 5.21 (inactive) | 1.84 (inactive) | -2.5 (inactive) | -0.343 (inactive) | 2.39 | 1.23 (inactive) | 0.707 (inactive) | 0.34
